Compound activity deposited in PubChem by several laboratories.
Only some compounds are listed: those with a hit (about 2.8% of all), similar ones and a draw of the others.
EP2 antag – human EP2 receptor antagonists, primary screen, TR-FRET cAMP, C6 glioma cells; Prostaglandin E2 receptor EP2 subtype (Homo sapiens), P43116; C6 glioma cells expressing human EP2; cells stimulated with saturating PGE2; inhibition, % at 25 µM; 260,000 compounds, 0.52% hits; AID 1422, 2008;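 active = percent inhibition above 40 after rounding to a whole number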;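 note: rat C6 glioma host cells with rolipram phosphodiesterase inhibitor present; the protocol text gives 20 µM as final concentration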
Target sequence (P43116 whole entry, looked up): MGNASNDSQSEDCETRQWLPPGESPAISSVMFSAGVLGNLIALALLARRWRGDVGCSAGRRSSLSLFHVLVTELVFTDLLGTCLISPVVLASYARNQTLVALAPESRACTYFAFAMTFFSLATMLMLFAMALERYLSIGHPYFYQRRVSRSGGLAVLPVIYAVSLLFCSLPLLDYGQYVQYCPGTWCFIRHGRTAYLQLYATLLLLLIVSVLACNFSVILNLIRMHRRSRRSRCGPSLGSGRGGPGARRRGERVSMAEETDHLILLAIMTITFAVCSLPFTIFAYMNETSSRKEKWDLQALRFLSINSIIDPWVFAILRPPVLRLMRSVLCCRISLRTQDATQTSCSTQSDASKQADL
EP2 mod – EP2 receptor modulators, cAMP readout, primary screen, cell-based, HTRF cAMP, PGE2 stimulation; Prostaglandin E2 receptor EP2 subtype (Homo sapiens), P43116; EP2-expressing cells, cAMP HTRF FRET, PGE2 co-stimulation; induction, % at 25 µM; 260,000 compounds, 0.83% hits; AID 940, 2007;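 active = compounds whose cAMP rise, as percent of the full-agonist control response, exceeds 60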;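 note: rat C6 glioma line stably carrying human EP2 under a CMV promoter; the protocol text gives 20 µM as final concentration; 100% = response of wells given 1 µM PGE2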
Wee1 degr inh – Wee1 degradation inhibitors, primary screen, cell-based, HeLa, Wee1K328M-luciferase, luminescence; Wee1-like protein kinase (Homo sapiens), P30291; HeLa Luc-Wee1K328M stability; 100% = proteasome inhibitor MG132 effect; reporter increase, % at 5 µM; 220,000 compounds, 1.2% hits; AID 1321, 2008;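 active = activation above the mean of all tested compounds plus 3 SD, set per screening run, cut at about 8.8% in these data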;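 note: cells exposed to compound for 20 h before luminescence read; 0% = DMSO alone and 100% = MG132 at 30 µM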
HSV replic up – enhancers of HSV replication in host cells, fold increase, host cell viability. HSV replication augmentation in cells. maximum fold increase. 220,000 compounds, 0.005% hits. AID 1956, 2009; in the data active = maximum fold increase above about 1.5; tested in PC3 cells
p47phox inh – p47phox/p22phox peptide binding inhibitors, primary screen, biochemical, uHTS, NADPH oxidase regulatory subunit; Neutrophil cytosol factor 1 (Homo sapiens), P14598; fluorescence polarization, 2 h; inhibition, % at 24.7 µM; 220,000 compounds, 0.53% hits;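 active = inhibition above about 30%, limit read from the data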;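 note: 0% = p47phox with labelled peptide and 100% = labelled peptide alone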
Furin inh – human furin inhibitors, primary screen, biochemical, fluorescence intensity; P09958; purified furin, fluorogenic substrate cleavage; inhibition, % at 20 µM or 30 µM; 220,000 compounds, 0.061% hits; AID 463115, 2010; in the data active = inhibition above about 25%
Active calls of the source: *; ! = a repeat was not active.

`O=c1c2c(-c3cccs3)csc2ncn1-c1ccc(Br)cc1` gave EP2 antag 3.9, EP2 mod 22.2, Wee1 degr inh 9.1*, HSV replic up inactive, p47phox inh -21.9 and Furin inh -7.9.
`COc1cccc(/C(O)=C2/C(=O)C(=O)N(CCCN(C)C)C2c2ccc(C)o2)c1` (centres undefined) gave EP2 antag 14.9 and EP2 mod 1.5.
Cc1c(NC(=O)Nc2c(Cl)cccc2Cl)c(=O)n(-c2ccccc2)n1C was read as EP2 antag 47.9*!, EP2 mod 11.1, Wee1 degr inh -0.4, HSV replic up inactive, p47phox inh -4.5 and Furin inh -18.1.
For CCCCNC(=O)CNC(=S)N(Cc1ccccc1F)C1CCCCC1 the results were EP2 antag 5.7, EP2 mod 29.6, Wee1 degr inh 9.1*, HSV replic up inactive, p47phox inh -1.3 and Furin inh -19.0.
For CCOC(=O)c1c(NC(=O)Nc2ccc(C)cc2)sc2c1CCN(C)C2 the results were EP2 antag 8.7, EP2 mod -14.4, Wee1 degr inh 10.4*, HSV replic up inactive, p47phox inh -23.7 and Furin inh -8.4.
For CCCOC(=O)c1cc(-c2ccc(/C=C3/C(=O)N(C)C(=O)C(C#N)=C3C)o2)ccc1Cl the results were Wee1 degr inh 1.4 and Furin inh -3.1.
For COc1cccc(CN2CCN(C(=O)c3cnc(C)cn3)[C@@H](C)C2)c1 the results were EP2 mod -43.6.
`COCCNc1nc(-c2ccccc2)cs1` gave EP2 antag 8.3 and EP2 mod -12.9.
Screening O=C(Nc1ccc2nn(-c3ccccc3)nc2c1)c1cccnc1 returned EP2 antag 39.8*, EP2 mod -13.4, Wee1 degr inh 0.5, HSV replic up inactive, p47phox inh -14.5 and Furin inh -9.0.
For CCc1cc(=O)oc2cc3occ(-c4ccc(OC)c(F)c4)c3cc12 the results were EP2 antag 4.0, EP2 mod 2.6, Wee1 degr inh -5.1, HSV replic up inactive, p47phox inh 46.5* and Furin inh -13.1.
Screening CCn1ncc(Br)c1C(=O)Nc1ccccc1OC returned EP2 antag 6.7, EP2 mod 63.2*, Wee1 degr inh 4.4, HSV replic up inactive, p47phox inh 1.6 and Furin inh -26.5.
Screening CSc1nc(Oc2ccc3ccccc3c2)c2sccc2n1 returned EP2 antag 6.2, EP2 mod 27.1, Wee1 degr inh -2.8, HSV replic up inactive, p47phox inh -7.0 and Furin inh -13.4.
Screening CC1(C)O[C@@H]2C[C@H]3[C@@H]4CCC5=CC(=O)C=C[C@]5(C)[C@@]4(F)[C@@H](O)C[C@]3(C)[C@]2(C(=O)CO)O1 returned EP2 antag 17.9, EP2 mod 5.6, Wee1 degr inh 6.3, HSV replic up inactive, p47phox inh -1.2 and Furin inh -10.1.
For NNc1nc2sc3c(c2c(=O)[nH]1)CCCC3 the results were EP2 antag 14.7 and EP2 mod -47.5.
Screening COCCCNc1nc2c(-c3cccc(C)c3)nnn2c2ccccc12 returned EP2 antag 11.8, EP2 mod -22.1, Wee1 degr inh 49.1*, HSV replic up inactive, p47phox inh -1.0 and Furin inh -18.5.
`O=c1/c(=C/c2ccc(Br)cc2)sc2nncn12` gave EP2 antag 30.7 and EP2 mod -75.5.
`CC(=O)N1c2ccc(C(O)CN3CCC(O)(c4ccccc4C)CC3)cc2CC1C` (centres undefined) gave EP2 antag 6.2 and EP2 mod -49.4.
`CC(C)N1C(=O)NC2(c3ccccc3)N(C)C(=O)N(C)C12c1ccccc1` (centres undefined) gave EP2 antag 6.3, EP2 mod 36.0, Wee1 degr inh 0.6, HSV replic up inactive, p47phox inh -3.2 and Furin inh -7.1.
`CCS(=O)(=O)c1cc([N+](=O)[O-])c(Br)s1` gave EP2 antag 74.2* and EP2 mod -118.7.
Cc1ccc(CN(CCCN(C)C)Cc2cn[nH]c2-c2cccs2)o1 was read as EP2 antag 11.0 and EP2 mod 7.1.
For COc1ccc2c(c1)NC1(CCNCC1)c1cccn1-2 the results were EP2 antag 9.3 and EP2 mod -72.4.
`Cc1ccccc1-n1c(C)cc(/C=C2/C(=N)N3C(c4ccccc4)=CSC3=NC2=O)c1C` gave EP2 antag 7.5, EP2 mod 6.4, Wee1 degr inh -0.1, HSV replic up inactive, p47phox inh -99.5 and Furin inh -8.8.
Screening N#CC(C#N)=C1C=CC=CN1/C(=C\c1ccco1)C(=O)c1ccc(Br)cc1 returned EP2 antag 48.8*, EP2 mod -2.3, Wee1 degr inh -0.7, HSV replic up inactive, p47phox inh -18.3 and Furin inh -21.7.
For Cc1ccc(-c2nn(-c3ccccc3)cc2C=O)o1 the results were EP2 antag 1.8, EP2 mod 9.5, Wee1 degr inh 10.8*, HSV replic up inactive, p47phox inh -8.0 and Furin inh -19.7.
Screening CCOC(=O)CCN(Cc1cccs1)S(=O)(=O)c1ccc(F)cc1 returned EP2 antag 5.1, EP2 mod 43.1, Wee1 degr inh -2.1, HSV replic up inactive, p47phox inh -9.3 and Furin inh -24.6.
For O=C(NCC1CCCO1)C1CC(c2ccc(Cl)cc2)=NO1 (centres undefined) the results were EP2 antag 13.0 and EP2 mod -15.2.
Screening COc1ccc2[nH]c3c(NCCC4=CCCCC4)ncnc3c2c1 returned EP2 antag 74.5*, EP2 mod -70.8, Wee1 degr inh 1.8, HSV replic up inactive, p47phox inh -49.5 and Furin inh -24.2.
`O=C(NC1CCCCC1)[C@@H]1C=CCN1C(=O)c1cccs1` gave EP2 antag 8.5 and EP2 mod -6.3.
`COc1cc(-c2[nH]ncc2CN(C)Cc2cc(C)[nH]n2)cc(OC)c1OC` gave EP2 antag 11.5, EP2 mod 5.4, Wee1 degr inh -1.9, HSV replic up inactive, p47phox inh 36.4* and Furin inh -21.9.
O=C(Nc1ccc(N2CCOCC2)c(Cl)c1)c1ccc(Br)o1 was read as EP2 antag 17.0, EP2 mod -8.2, Wee1 degr inh 10.5*, HSV replic up inactive, p47phox inh -4.3 and Furin inh 4.7.
`Cc1nc2ccc(NC(=S)N3CCN(c4ccccn4)CC3)cc2nc1C` gave EP2 antag 12.1, EP2 mod -7.5, Wee1 degr inh 9.0*, p47phox inh -9.8 and Furin inh -12.9.
